Experimental findings from PubChem BioAssay (Tox21) are described below.

Several values for one entry are separate records, joined by “and”; a condition that tells them apart may be missing. Equal values may be shown once. Results filed as inconclusive are left out. More than one record can exist for a structure, and the calls need not agree. Activity calls are given as the source filed them. Unless noted, the call rests on the fitted dose curve; in most records, active means well fitted curve in the direction sought with a large enough effect in the repeat runs; inconclusive means weak or mixed curves; inactive means no such curve, though single readings can be large; an effect the other way counts as inactive or inconclusive.

Assay [1] is described as follows: qHTS assay to identify small molecule antagonists of the vitamin D receptor (VDR) signaling pathway - cell viability counter screen (AID 743225). Further: nearly all actives have a fitted effect of over 50% in size. In short, it runs like this:
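Parallel cytotoxicity test: VDR-UAS-bla HEK 293T, 3 nM (final) 1-alpha,25-dihydroxyvitamin D3 with test compound, 16 h, 37C. Endpoint is CellTiter-Glo luminescence in the same wells.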

A short description of assay [2]: qHTS assay to identify small molecule agonists of the NFkB signaling pathway - cell viability counter screen (AID 1159515; calls by dose curve; further: nearly all actives have a fitted effect of over 55% in size; further: potency means the concentration at half of the fitted maximal effect). A digest of the protocol:
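Counter screen run alongside the NFkB-bla agonist assay: ME-180 reporter cells exposed to compounds for 5 hr, then lysed with CellTiter-Glo in the same wells. Luminescence, read after 30 min, reflects viable cells.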
On the technique in general: qHTS replaces the single test concentration by a dilution series.

Assay [3] can be described thus: qHTS assay to identify small molecule agonists of the endoplasmic reticulum stress response signaling pathway (AID 1159516; active means well fitted activation curve with a large enough effect in the signal ratio in the repeat runs, not every such curve was filed as active; the % refers to the signal ratio). A digest of the protocol:
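For this screen, HeLa cells stably carrying beta-lactamase under the ER stress response element received test compounds, positive controls or DMSO for 5 hr at 37 C; B/G FRET substrate was then added and dual-wavelength emission recorded.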

Assay [4] in a line: qHTS assay to identify small molecule agonists of the endoplasmic reticulum stress response signaling pathway - cell viability counter screen (AID 1159517; calls by dose curve; further: nearly all actives have a fitted effect of over 50% in size; further: potency means the concentration at half of the fitted maximal effect). In short, it runs like this: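 ESRE-bla HeLa cells (1,500/well) were plated overnight at 37 C and exposed to compounds for 5 hr. After the 2 hr beta-lactamase substrate read, CellTiter-Glo went into the same wells, and luminescence was read after 30 min at room temperature.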

The nature of assay [5]: qHTS assay to identify small molecule antagonists of the retinoid-related orphan receptor gamma (ROR-gamma) signaling pathway - cell viability counter screen (AID 1159520). Further: nearly all actives have a fitted effect of over 50% in size. In short, it runs like this: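 Cytotoxicity was read from cellular ATP (CellTiter-Glo luminescence) after 16 hr at 37 C with 1 uM doxycycline induction. The inducer was added 2 hr after compound transfer to Tet-on ROR gamma CHO cells.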

Assay [6] is described as follows: qHTS assay to identify small molecule agonists of the AP-1 signaling pathway - cell viability counter screen (AID 1159525; calls by dose curve; further: nearly all actives have a fitted effect of over 55% in size; further: potency means the concentration at half of the fitted maximal effect). In short, it runs like this:
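Intracellular ATP by Cell Titer Glo luminescence (30 min, RT) in the same ME-180 AP-1-bla wells after the 5 h compound exposure at 37 °C. Normalised to tetra n-octyl ammonium bromide and DMSO controls.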

The target in assay [7] is Retinoic acid receptor RXR-alpha (Homo sapiens) (UniProt P19793). In words: qHTS assay to identify small molecule agonists of the RXR signaling pathway (AID 1159527; calls by dose curve; further: nearly all actives have a fitted effect of over 35% in size; further: potency means the concentration at half of the fitted maximal effect). A digest of the protocol: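 16 hr incubation of compound-treated RXR-alpha-UAS-bla HEK 293T cells (2% charcoal-stripped FBS, 37 C) preceded a 2 hr room-temperature LiveBLAzer FRET substrate step and blue/green fluorescence measurement.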

Assay [8] in a line: qHTS assay to identify small molecule agonists of the RXR signaling pathway - cell viability counter screen (AID 1159529). Further: nearly all actives have a fitted effect of over 50% in size. Further: potency means the concentration at half of the fitted maximal effect. In short, it runs like this: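 In this parallel viability measure, GeneBLAzer RXR-alpha HEK 293T cells (2% charcoal-stripped FBS) were given a 5 hr preincubation, treated with compounds 16 hr at 37 C, and read by CellTiter-Glo luminescence.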
Assay [9] is described as follows: qHTS assay to identify small molecule antagonists of the retinoid acid receptor (RAR) signaling pathway - cell viability counter screen (AID 1159551). Further: nearly all actives have a fitted effect of over 35% in size. A digest of the protocol:
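Measured by luminescent ATP detection, viability reflects C3RL4 cells treated 6 h at 37 C with test chemicals in the presence of 1 uM (final) retinol.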

Assay [10] is described as follows: qHTS assay to identify small molecule antagonists of the retinoic acid receptor (RAR) signaling pathway (AID 1159552; further: nearly all actives have a fitted effect of over 50% in size). In short, it runs like this:
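C3RL4 RARE-luc cells, overnight plating; retinol 1 uM final added right after compound; 6 hr 37 C; luciferase read at 30 min RT.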

A short description of assay [11]: qHTS assay to identify small molecule antagonists of the estrogen related receptor (ERR) signaling pathway from Tox21 library - cell viability counter screen (AID 1224834). Further: nearly all actives have a fitted effect of over 30% in size. Further: potency means the concentration at half of the fitted maximal effect. In short, it runs like this:
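Seeded ERR cells were rested 6 h at 37 C/5% CO2 before compounds, positive and negative controls or DMSO were added. Incubation continued for 17.5 h, and viability was then quantified by CellTiter-Fluor fluorescence.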

Assay [12] deals with Nuclear receptor ROR-gamma (Homo sapiens) (UniProt P51449). In words: qHTS assay to identify small molecule antagonists of the retinoid-related orphan receptor gamma (ROR-gamma) signaling pathway (AID 1159521). In short, it runs like this: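 Decreased RORE-driven luciferase luminescence indicates antagonism. Tet-on RORγ CHO cells received compound, then 1 uM final doxycycline 2 h later; signal read after 16 h incubation.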

Assay [13] can be described thus: qHTS assay to identify small molecule agonists of the AP-1 signaling pathway (AID 1159526; calls by dose curve).
Assay [14] can be described thus: qHTS assay to identify small molecule agonists of the retinoic acid receptor (RAR) signaling pathway (AID 1159553). As to conditions: C3RL4 RARE luciferase reporter, agonist, 6 h; activation: at 73.3 µM (top of the series) unless noted. In short, it runs like this:
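6 hr compound exposure (DMSO vehicle) of overnight-plated C3RL4 RARE-luc cells at 37 C; luminescence quantified after 30 min RT with luciferase reagent.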

Assay [15] is described as follows: qHTS assay to identify small molecule antagonists of the estrogen related receptor (ERR) signaling pathway - cell viability counter screen (AID 1224818). In short, it runs like this:
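Compounds dissolved in DMSO were applied to ERR cells seeded at 2,000 per well 6 h earlier. Cell viability followed 17.5 h later via 30-min CellTiter-Fluor fluorescence.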

Assay [16] in a line: qHTS assay to identify small molecule antagonists of the estrogen related receptor signaling pathway with the pleiotropic PPARgamma coactivator (PGC) cell viability counter screen (AID 1224822). In short, it runs like this: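 Counter screen for cell viability: PGC/ERR cells, 6 h pre-incubation after plating, 17.5 h compound exposure at 37 C, fluorescence from CellTiter-Fluor after 30 min.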

Sequence of Retinoic acid receptor RXR-alpha (Homo sapiens) (P19793 whole entry, looked up): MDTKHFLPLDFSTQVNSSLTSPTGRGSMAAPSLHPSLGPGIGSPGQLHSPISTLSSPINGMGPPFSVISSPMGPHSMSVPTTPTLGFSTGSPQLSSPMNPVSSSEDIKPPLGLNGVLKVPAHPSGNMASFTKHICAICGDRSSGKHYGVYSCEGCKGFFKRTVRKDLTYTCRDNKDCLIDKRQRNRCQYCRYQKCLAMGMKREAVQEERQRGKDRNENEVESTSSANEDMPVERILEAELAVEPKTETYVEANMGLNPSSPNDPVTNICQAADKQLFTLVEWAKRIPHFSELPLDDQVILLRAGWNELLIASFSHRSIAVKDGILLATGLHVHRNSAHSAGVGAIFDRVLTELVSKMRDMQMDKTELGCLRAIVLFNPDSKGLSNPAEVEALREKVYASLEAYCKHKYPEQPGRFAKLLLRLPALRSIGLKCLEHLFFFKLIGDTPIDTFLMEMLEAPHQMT

Turning to `Nc1ccc2c(O)cc(S(=O)(=O)O)cc2c1`, the Potency result in assay [1], in assay [2], in [3], in assay [4], in assay [5] and in assay [6] was “inactive” throughout. Moreover, the Potency result in assay [7], in [8], in assay [9] and in [10] was “inactive” throughout. In [11], the Potency was 27.3 µM (active) and 30.6 µM (active).
Regarding `O=C(O)c1cc(=O)[nH]c(=O)[nH]1`, the Potency result in [1], in assay [2], in [4], in assay [5], in assay [12] and in [6] was “inactive” throughout. In addition, the Potency entry in assay [13], in [7], in assay [8], in assay [9], in assay [10] and in assay [14] was “inactive” each time. Further, the Potency entry in assay [11] was “inactive”.
Turning to `CN(C)/N=N/c1nc[nH]c1C(N)=O`, the Potency result in assay [1], in assay [2], in assay [4], in assay [5], in assay [6] and in assay [13] was “inactive” in each case. Also, the Potency entry in assay [7], in [9], in assay [10], in assay [14] and in [11] was “inactive” throughout.
With `O=C(O)CCCCCCCCCCCC(=O)O`, the Potency entry in assay [1], in assay [2], in assay [4], in [5], in assay [6] and in assay [13] was “inactive” in each case. The Potency entry in [7], in [10] and in assay [11] was “inactive” each time.
On to `Cc1ccc(C(C)(C)C)c(O)c1`, for which the Potency entry in assay [2], in assay [4], in assay [5], in [7] and in assay [11] was “inactive” in each case. Moreover, in assay [8], the Potency is 47.4 µM (active) and inactive.
In the case of `CC(=O)[C@H]1CC[C@H]2[C@@H]3CC=C4C[C@@H](O)CC[C@]4(C)[C@H]3CC[C@]12C`, the Potency result in assay [1], in assay [2], in assay [3], in assay [4], in assay [5] and in assay [6] was “inactive” in each case. In addition, the Potency entry in assay [13], in assay [9] and in [11] was “inactive” throughout.
For `Oc1ccc(C(c2ccc(O)cc2)C(Cl)(Cl)Cl)cc1`, the Potency result in assay [2], in [4], in assay [5], in assay [6] and in [13] was “inactive” in each case.
Regarding `C=C[C@@]1(C)CC(=O)[C@]2(O)[C@@]3(C)[C@@H](O)CCC(C)(C)[C@@H]3[C@H](O)[C@H](OC(C)=O)[C@@]2(C)O1`, the Potency in assay [2] is 24.5 µM (active) and 21.3 µM (active); in assay [4], 21.9 µM (active) and 21.3 µM (active); in assay [6], 21.9 µM (active) and 21.3 µM (active); in assay [7] it was 12.3 µM (active). Moreover, the Potency result in [5], in assay [13], in [9], in assay [10] and in [14] was “inactive” in each case.
Consider `NC[C@H](O)c1ccc(O)c(O)c1`, for which the Potency entry in assay [2], in [4], in assay [5], in assay [12], in assay [6] and in [13] was “inactive” throughout. Besides, the Potency entry in [7], in assay [9] and in assay [11] was “inactive” throughout. The result in assay [15] and in assay [16] was inactive.
Regarding `CC(=O)Oc1ccc(C(c2ccc(OC(C)=O)cc2)c2ccccn2)cc1`, the Potency in [2] is 546 nM (active) and 1.07 µM (active); in assay [6] it was 109 nM (active) and 952 nM (active). Besides, the Potency entry in assay [3], in assay [5], in [7] and in assay [11] was “inactive” in each case.
For `CCCCCCOCCOCCO`, the Potency result in assay [1], in assay [2], in assay [4], in assay [5], in [12] and in [6] was “inactive” throughout. Also, the Potency result in [13], in assay [10], in assay [14] and in [11] was “inactive” throughout. Further, the Potency entry in [7] is “inactive and 43.6 µM (active)”.
As to `Cc1ccc2c(c1)C(=O)OC2=O`, the Potency result in assay [1], in assay [2], in assay [4], in [5], in assay [6] and in assay [13] was “inactive” throughout. The Potency entry in assay [7], in [8], in assay [10], in assay [14] and in assay [11] was “inactive” in each case.
